# PubChem BioAssay (NCI)
# Compounds without any hit were thinned out: in the full panel of roughly 83,000, 20% have a hit.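 Cell lines were cultured in 96-well plates, exposed to a single compound concentration, and assessed for percent growth 48 hours later.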 Unmarked numbers belong to inactive results. Active and inactive are the calls of the source. How the source made its calls: active means growth percent below 10; inactive means the rest.
# Assays:
# Experiment in all cases: NCI-60 one-dose screen, 48 h (100 = growth as untreated, 0 = no growth, -100 = all killed)
# [1] = test system: HCT-15 colon
# [2] = test system: HT29 colon
# [3] = test system: SNB-75 CNS
# [4] = test system: SNB-19 CNS
# [5] = test system: U251 CNS
# [6] = test system: PC-3 prostate
# [7] = test system: SK-MEL-5 melanoma
# [8] = test system: UACC-62 melanoma
# [9] = test system: LOX IMVI melanoma
# [10] = test system: SK-MEL-28 melanoma
smiles,measurement,setting,value
COc1ccc(-c2nc3ccc(-c4nnc(SCC(=O)Nc5ccc(/C(C)=N\O)cc5)o4)cc3[nH]2)cc1,growth,[1]; 10 µM unless noted,93.4%
same,growth,[2]; 10 µM unless noted,86.3%
same,growth,[3]; 10 µM unless noted,11.8%
same,growth,[4]; 10 µM unless noted,57%
same,growth,[5]; 10 µM unless noted,18.6%
same,growth,[6]; 10 µM unless noted,44.3%
same,growth,[7]; 10 µM unless noted,-75.7% (active)
same,growth,[8]; 10 µM unless noted,14%
same,growth,[9]; 10 µM unless noted,33.8%
same,growth,[10]; 10 µM unless noted,-64.6% (active)
Cn1cc(-c2cc(N)n3nc(-c4c[nH]c5ccccc45)cc3n2)c2cc(Br)ccc21,growth,[1]; 10 µM unless noted,-76.6% (active)
same,growth,[2]; 10 µM unless noted,-52% (active)
same,growth,[3]; 10 µM unless noted,-47.7% (active)
same,growth,[4]; 10 µM unless noted,-85.9% (active)
same,growth,[5]; 10 µM unless noted,-95.2% (active)
same,growth,[6]; 10 µM unless noted,-42.7% (active)
same,growth,[7]; 10 µM unless noted,-94.5% (active)
same,growth,[8]; 10 µM unless noted,-69.4% (active)
same,growth,[9]; 10 µM unless noted,-79.3% (active)
same,growth,[10]; 10 µM unless noted,-59.1% (active)
CN(C)c1nc(NCCNS(=O)(=O)c2ccc(C(=O)/C=C/c3ccc(C(F)(F)F)cc3)cc2)nc(N2CCOCC2)n1,growth,[1]; 10 µM unless noted,-78.2% (active)
same,growth,[2]; 10 µM unless noted,-73% (active)
same,growth,[3]; 10 µM unless noted,59.5%
same,growth,[4]; 10 µM unless noted,57.8%
same,growth,[5]; 10 µM unless noted,-85.5% (active)
same,growth,[6]; 10 µM unless noted,-60.1% (active)
same,growth,[7]; 10 µM unless noted,-42.8% (active)
same,growth,[8]; 10 µM unless noted,48.2%
same,growth,[9]; 10 µM unless noted,-99.2% (active)
same,growth,[10]; 10 µM unless noted,-9.43% (active)
CC/C(=C(\c1ccc(O)cc1)c1ccc(OCCN(C)C(=O)CCOCCNC(=O)c2ccc3c(c2)CN([C@@H]2CCC(=O)NC2=O)C3=O)cc1)c1ccccc1,growth,[1]; 1 µM,110%
same,growth,[1]; 10 µM,103%
same,growth,[2]; 1 µM,95%
same,growth,[2]; 10 µM,89%
same,growth,[3]; 1 µM,59%
same,growth,[3]; 10 µM,64.2%
same,growth,[4]; 1 µM,92.7%
same,growth,[4]; 10 µM,90.1%
same,growth,[5]; 1 µM,95.3%
same,growth,[5]; 10 µM,92.6%
same,growth,[6]; 1 µM,54.2%
same,growth,[6]; 10 µM,52.9%
same,growth,[7]; 1 µM,95.4%
same,growth,[7]; 10 µM,87.9%
same,growth,[8]; 1 µM,95.9%
same,growth,[8]; 10 µM,95%
same,growth,[9]; 1 µM,104%
same,growth,[9]; 10 µM,94.4%
same,growth,[10]; 1 µM,102%
same,growth,[10]; 10 µM,102%
COc1ccc2[nH]c(=O)cc(-n3ncc(C(=O)/C=C/c4cc(OC)c(OC)c(OC)c4)c3C)c2c1,growth,[1]; 10 µM unless noted,-27.1% (active)
same,growth,[2]; 10 µM unless noted,-27.4% (active)
same,growth,[3]; 10 µM unless noted,32.2%
same,growth,[4]; 10 µM unless noted,19.8%
same,growth,[5]; 10 µM unless noted,-67.4% (active)
same,growth,[6]; 10 µM unless noted,7.18% (active)
same,growth,[7]; 10 µM unless noted,-93.9% (active)
same,growth,[8]; 10 µM unless noted,-69.5% (active)
same,growth,[9]; 10 µM unless noted,-85.6% (active)
same,growth,[10]; 10 µM unless noted,-77.1% (active)
C#CCCCNCCNc1ccnc2cc(Cl)ccc12,growth,[1]; 10 µM unless noted,43.5%
same,growth,[2]; 10 µM unless noted,25.7%
same,growth,[3]; 10 µM unless noted,100%
same,growth,[4]; 10 µM unless noted,101%
same,growth,[5]; 10 µM unless noted,84.3%
same,growth,[6]; 10 µM unless noted,73.1%
same,growth,[7]; 10 µM unless noted,45.9%
same,growth,[8]; 10 µM unless noted,73.5%
same,growth,[9]; 10 µM unless noted,40.1%
same,growth,[10]; 10 µM unless noted,79%
O=C(N/N=C/c1ccc(Cl)o1)c1[nH]c2ccc(Br)cc2c1-c1ccccc1,growth,[1]; 10 µM unless noted,-33.9% (active)
same,growth,[2]; 10 µM unless noted,-34.6% (active)
same,growth,[3]; 10 µM unless noted,-32.9% (active)
same,growth,[4]; 10 µM unless noted,9.24% (active)
same,growth,[5]; 10 µM unless noted,-89.9% (active)
same,growth,[6]; 10 µM unless noted,15.7%
same,growth,[7]; 10 µM unless noted,-74.7% (active)
same,growth,[8]; 10 µM unless noted,3.42% (active)
same,growth,[9]; 10 µM unless noted,-58.2% (active)
same,growth,[10]; 10 µM unless noted,2.44% (active)
CN(C)c1nc(NCCNS(=O)(=O)c2ccc(C3=Nc4c(N)nc(N)nc4NC(c4ccc(C(F)(F)F)cc4)C3)cc2)nc(N2CCOCC2)n1 (stereo not given),growth,[1]; 10 µM unless noted,53.6%
same,growth,[2]; 10 µM unless noted,9.6% (active)
same,growth,[3]; 10 µM unless noted,46%
same,growth,[4]; 10 µM unless noted,49%
same,growth,[5]; 10 µM unless noted,26.6%
same,growth,[6]; 10 µM unless noted,24.2%
same,growth,[7]; 10 µM unless noted,25.5%
same,growth,[8]; 10 µM unless noted,51.5%
same,growth,[9]; 10 µM unless noted,0.0978% (active)
same,growth,[10]; 10 µM unless noted,57.4%
Cc1ccccc1NC(=O)c1cccc(NC(=O)CCl)c1,growth,[1]; 10 µM unless noted,43.5%
same,growth,[2]; 10 µM unless noted,35.6%
same,growth,[3]; 10 µM unless noted,53.9%
same,growth,[4]; 10 µM unless noted,72.7%
same,growth,[5]; 10 µM unless noted,-53.1% (active)
same,growth,[6]; 10 µM unless noted,55.8%
same,growth,[7]; 10 µM unless noted,44.2%
same,growth,[8]; 10 µM unless noted,24.4%
same,growth,[9]; 10 µM unless noted,-47.5% (active)
same,growth,[10]; 10 µM unless noted,71.1%
COc1cc(/C=C/C(=O)c2cnn(-c3cc(=O)[nH]c4ccc(C)cc34)c2C)cc(OC)c1OC,growth,[1]; 10 µM unless noted,-38.7% (active)
same,growth,[2]; 10 µM unless noted,-67.3% (active)
same,growth,[3]; 10 µM unless noted,45.1%
same,growth,[4]; 10 µM unless noted,18.7%
same,growth,[5]; 10 µM unless noted,-85% (active)
same,growth,[6]; 10 µM unless noted,5.99% (active)
same,growth,[7]; 10 µM unless noted,-95.2% (active)
same,growth,[8]; 10 µM unless noted,-71.9% (active)
same,growth,[9]; 10 µM unless noted,-92% (active)
same,growth,[10]; 10 µM unless noted,-77.2% (active)
CC/C(=C(/c1ccc(O)cc1)c1ccc(OCCN(C)C(=O)COCCOCCNC(=O)c2ccc3c(c2)CN([C@@H]2CCC(=O)NC2=O)C3=O)cc1)c1ccccc1,growth,[1]; 1 µM,105%
same,growth,[1]; 10 µM,106%
same,growth,[2]; 1 µM,96.6%
same,growth,[2]; 10 µM,86%
same,growth,[3]; 1 µM,54.5%
same,growth,[3]; 10 µM,34.7%
same,growth,[4]; 1 µM,85.5%
same,growth,[4]; 10 µM,75.5%
same,growth,[5]; 1 µM,98.3%
same,growth,[5]; 10 µM,90.8%
same,growth,[6]; 1 µM,49.6%
same,growth,[6]; 10 µM,39.3%
same,growth,[7]; 1 µM,95.2%
same,growth,[7]; 10 µM,84.1%
same,growth,[8]; 1 µM,93.1%
same,growth,[8]; 10 µM,91.6%
same,growth,[9]; 1 µM,98%
same,growth,[9]; 10 µM,97.2%
same,growth,[10]; 1 µM,101%
same,growth,[10]; 10 µM,97.5%
